Assay results from the supplement of paper PMC12645437, “Orthogonal IMiD-Degron Pairs Induce Selective Protein Degradation in Cells” (ACS Chemical Biology, 2025).
The full ranking holds about 8,300 sequences; the median of “log2 fold change of degron read counts, EGFP-low vs EGFP+ sorted cells (limma voom), compound-induced degradation” is about -1.1, and the highest 2% start at about 3.2. The sample holds the highest values, similar sequences and a random draw of the others, so the mix is not that of the screen.

B1: 46F_47T_49P_50I_52G_53A_54I_55F_67L_, Q9UKT9 (peptide)
chain: FTCPICGAIFTQKGNLLRHIKL
B2: 46F_47F_49D_50I_52G_53A_54L_55F_67L_, Q9UKT9 (peptide)
chain: FFCDICGALFTQKGNLLRHIKL
B3: 46F_47K_49P_50V_52G_53A_54E_55F_67L_, Q9UKT9 (peptide)
chain: FKCPVCGAEFTQKGNLLRHIKL
B4: 46F_47N_49N_50I_52G_53A_54A_55F_67L_, Q9UKT9 (peptide)
chain: FNCNICGAAFTQKGNLLRHIKL
B5: 46L_47N_49P_50I_52G_53F_54H_55C_67L_, Q9UKT9 (peptide)
chain: LNCPICGFHCTQKGNLLRHIKL
B6: 46L_47Q_49P_50I_52G_53F_54H_55C_67L_, Q9UKT9 (peptide)
chain: LQCPICGFHCTQKGNLLRHIKL
B7: 46L_47W_49P_50I_52G_53F_54H_55C_67L_, Q9UKT9 (peptide)
chain: LWCPICGFHCTQKGNLLRHIKL
B8: 46L_47D_49P_50I_52G_53F_54H_55C_67L_, Q9UKT9 (peptide)
chain: LDCPICGFHCTQKGNLLRHIKL
B9: 46L_47V_49P_50I_52G_53F_54H_55C_67L_, Q9UKT9 (peptide)
chain: LVCPICGFHCTQKGNLLRHIKL
B10: 46L_47Y_49P_50I_52G_53F_54H_55C_67L_, Q9UKT9 (peptide)
chain: LYCPICGFHCTQKGNLLRHIKL
B11: 46L_47M_49P_50I_52G_53F_54H_55C_67L_, Q9UKT9 (peptide)
chain: LMCPICGFHCTQKGNLLRHIKL
B12: 46L_47T_49P_50I_52G_53F_54H_55C_67L_, Q9UKT9 (peptide)
chain: LTCPICGFHCTQKGNLLRHIKL
B13: 46L_47S_49P_50I_52G_53F_54H_55C_67L_, Q9UKT9 (peptide)
chain: LSCPICGFHCTQKGNLLRHIKL
B14: 46L_47E_49P_50I_52G_53F_54H_55C_67L_, Q9UKT9 (peptide)
chain: LECPICGFHCTQKGNLLRHIKL
B15: 46L_47H_49P_50I_52G_53F_54H_55C_67L_, Q9UKT9 (peptide)
chain: LHCPICGFHCTQKGNLLRHIKL
B16: 46L_47F_49P_50I_52G_53F_54H_55C_67L_, Q9UKT9 (peptide)
chain: LFCPICGFHCTQKGNLLRHIKL

Biological target: T1, CRBN, Q96SW2
T1 chain: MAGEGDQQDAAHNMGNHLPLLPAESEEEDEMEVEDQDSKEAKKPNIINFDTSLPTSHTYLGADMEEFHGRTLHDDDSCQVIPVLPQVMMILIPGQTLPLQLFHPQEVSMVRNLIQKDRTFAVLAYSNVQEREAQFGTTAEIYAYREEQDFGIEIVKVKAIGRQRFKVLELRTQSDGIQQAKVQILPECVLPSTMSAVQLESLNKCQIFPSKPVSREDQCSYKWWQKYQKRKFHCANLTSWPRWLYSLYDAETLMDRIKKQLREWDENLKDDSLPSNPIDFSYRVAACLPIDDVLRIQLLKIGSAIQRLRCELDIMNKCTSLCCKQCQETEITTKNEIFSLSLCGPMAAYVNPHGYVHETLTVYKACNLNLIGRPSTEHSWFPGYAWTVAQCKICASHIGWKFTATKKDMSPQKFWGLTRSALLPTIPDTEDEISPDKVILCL
Assay: log2 fold change of degron read counts, EGFP-low vs EGFP+ sorted cells (limma voom), compound-induced degradation; higher = more compound-induced degradation of the degron-EGFP fusion; degrons are variants of IKZF1/3 zinc finger 2; compound dose not given here
Conditions: Jurkat, 18 h

[1] = compound: compound 19 (5-tert-butyl-thalidomide)
[2] = compound: compound 22 (5-morpholino-thalidomide)
[3] = compound: compound 33 (diphenyl IMiD analogue)
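Also: pooled lentiviral library of zinc finger degron-EGFP fusions in mCherry-positive Jurkat cells, FACS-sorted after compound exposure, with degron abundance counted by next-generation sequencing.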

| Sequence | log2 fold change of degron read counts [1] | log2 fold change of degron read counts [2] | log2 fold change of degron read counts [3] | log2 fold change of degron read counts (compound: thalidomide) |
| --- | --- | --- | --- | --- |
| B1 | -0.365 | 1.34 | 2.33 | 2.71 |
| B2 | 2.27 | 1.43 | 0.356 | -1.44 |
| B3 | -1.33 | -1.7 | -2.52 | -0.999 |
| B4 | 1.61 | 0.951 | 0.00357 | -0.128 |
| B5 | 1.34 | 0.56 | 0.934 | 1.12 |
| B6 | 0.55 | 1.17 | 1.51 | 3.3 |
| B7 | 2.74 | 3.54 | 2.74 | 1.65 |
| B8 | 1.47 | 0.38 | 0.522 | 1.41 |
| B9 | 0.161 | 2 | 1.81 | 2.57 |
| B10 | 3.13 | 3.49 | 2.61 | 1.83 |
| B11 | 0.0156 | 1.21 | 2.51 | 2.06 |
| B12 | 1.1 | 2.57 | 2.47 | 2.78 |
| B13 | 2.37 | 2.02 | 2.39 | 2.28 |
| B14 | -0.151 | -0.655 | 1.91 | 2.84 |
| B15 | 2.33 | 2.45 | 2.55 | 1.95 |
| B16 | 2.94 | 3.37 | 2.6 | 1.88 |
